Results on 21 molecules are retold here after PubChem BioAssay (NCI).

This is part of a sample that, as a whole, favours compounds with a hit. Of some 79,000 tested, about 15% had one in any assay. A number with no mark means an inactive call. Active and inactive are the calls of the source. Rule as the data show it: active = growth inhibition above about 70%; inactive = the rest.

The nature of test [1]: NCI Yeast Anticancer Drug Screen. Data for the rad50 strain (AID 155).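 Also: 0% = growth of vehicle-only cultures of the same strain.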 The settings on record: S. cerevisiae rad50 strain growth inhibition; at 50.0 µM; active compounds read high. A digest of the protocol:
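A DNA repair-deficient yeast mutant serves as the test organism; compound-induced growth inhibition is calculated against vehicle-treated cells.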

Test [2] is described as follows: NCI Yeast Anticancer Drug Screen. Data for the mec2-1 strain (AID 157). Particulars: S. cerevisiae mec2-1 strain, at 50.0 µM, active compounds read high. A digest of the protocol:
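mec2-1 yeast strain, carrying an alteration in DNA damage repair or cell cycle control, was exposed to compounds; growth inhibition was measured relative to vehicle-treated controls.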

Test [3] can be described thus: NCI Yeast Anticancer Drug Screen. Data for the sgs1 mgt1 strain (AID 161).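 Also: 0% = growth of cultures given vehicle only.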 The settings on record: S. cerevisiae sgs1 mgt1 strain, at 50.0 µM, active compounds read high. A digest of the protocol: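 Growth of a repair-deficient yeast mutant was monitored after compound treatment and expressed as inhibition relative to vehicle-treated cultures.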
Test [4] can be described thus: NCI Yeast Anticancer Drug Screen. Data for the cln2 rad14 strain (AID 165).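 Also: 0% = growth equal to vehicle treated cultures.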 Particulars: S. cerevisiae cln2 rad14 strain, at 50.0 µM, active compounds read high. The gist of the method:
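Yeast carrying cln2 and rad14 alterations (cell cycle control and DNA damage repair) were exposed to compounds. Growth inhibition was measured against vehicle-treated controls.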

Test [5] is described as follows: NCI Yeast Anticancer Drug Screen. Data for the bub3 strain (AID 167). The settings on record: S. cerevisiae bub3 mutant strain, at 50.0 µM, active compounds read high. The gist of the method:
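Inhibition values come from growth of compound-treated mutant yeast normalised to vehicle-treated controls.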

Test [6] can be described thus: NCI Yeast Anticancer Drug Screen. Data for the mlh1 rad18 strain (AID 175). The settings on record: S. cerevisiae mlh1 rad18 strain growth inhibition; at 50.0 µM; active compounds read high. The gist of the method: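 Growth inhibition of the yeast strain was measured after compound exposure and expressed relative to vehicle-treated controls. The strain carries defined defects in DNA damage repair.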

Turning to `CCCN(N)CCC`, the growth inhibition was -8.15% in test [1]; -16.6% in test [2]; -7.8% in test [3]; -45.2% in test [4]; 0.25% in test [5]; -1.6% in test [6].

On to `O=C1c2ccccc2C(=O)N1C1Nc2ccccc2N1`, for which the growth inhibition in test [1] was 20%; in test [2] it was 10.6%; in test [3], 9.3%; in test [4] it was -0.1%; in test [5], 16.7%; in test [6] it was 14.8%.

For `Nc1cc(C(F)(F)F)ccc1F`, the growth inhibition was 2.5% in test [1]; -13.8% in test [2]; -9% in test [3]; -5.6% in test [4]; 6.65% in test [5]; 27.4% in test [6].

On to `c1ccc(C2SCCN2c2ccccc2)cc1` (stereo unspecified), for which the growth inhibition in test [1] is 9.2%; in test [2], -0.35%; in test [3], -20.4%; in test [4] it was 9.95%; in test [5], 11.8%; in test [6] it was -14.4%.

Regarding `O=C(Nc1cccc(Cl)c1)C(=O)C(C(=O)c1ccc2ccccc2c1)C1OC(=O)c2ccccc21` (stereo unspecified), the growth inhibition in test [1] was 39%; in test [2] it was 18.4%; in test [3], 26.1%; in test [4] it was 37.2%; in test [5], 22.9%; in test [6], -9.1%.

Regarding `CCOC(=O)CCC[Si](CC)(CC)CC`, the growth inhibition is 13.9% in test [1]; 12.3% in test [2]; 1.5% in test [3]; -22.1% in test [4]; -15% in test [5]; 5.9% in test [6].

Regarding `COc1cc2c(cc1C(C)c1ccc(OC(C)C)cc1)OCO2` (stereo unspecified), the growth inhibition in test [1] was -4.7%; in test [2], -9.95%; in test [3], -3.95%; in test [4] it was -48.5%; in test [5], -5.9%; in test [6], -11.5%.

`CCN(CC)CCn1c2ccccc2c(=O)c2c(O)ccc(O)c21`: the growth inhibition is 14.8% in test [1]; -1.3% in test [2]; 3.35% in test [3]; 4.45% in test [4]; 6.95% in test [5]; -0.55% in test [6].

On to `N#C/C(=N\NC(=O)c1cccs1)c1ccccc1Cl`, for which the growth inhibition in test [1] is -5.65%; in test [2], 1.2%; in test [3] it was 8%; in test [4] it was -33.1%; in test [5], 9.7%; in test [6] it was 3.45%.

For the molecule `COc1ccc(OCc2nc3cc(C(F)(F)F)ccc3nc2-c2ccccc2)cc1`, the growth inhibition in test [1] was -2.65%; in test [2], 3.45%; in test [3] it was 11.2%; in test [4], 5.2%; in test [5], 25.9%; in test [6], -70.4%.

As for `Cc1ccccc1NC(=S)NC(=O)c1ccccc1`, the growth inhibition in test [1] is 30.9%; in test [2], 19.2%; in test [3] it was 62.8%; in test [4] it was -34.8%; in test [5], 64%; in test [6] it was 48.2%.

For `Cc1nc(N)[nH]c(=O)c1N`, the growth inhibition is 13.9% in test [1]; 3.4% in test [2]; 8.25% in test [3]; 11.8% in test [4]; -7.8% in test [5]; 8.6% in test [6].

With `N#Cc1ccccc1CC(O)(c1ccccc1)c1ccccc1`, the growth inhibition is 36.5% in test [1]; -5.85% in test [2]; -7.75% in test [3]; 13.7% in test [4]; -10.2% in test [5]; 9.8% in test [6].

For the molecule `Cc1cc(Cl)ccc1NC(=O)C(=O)Cc1nc2ccc(C(=O)c3ccccc3)cc2[nH]c1=O`, the growth inhibition in test [1] is 5.15%; in test [2], -4.75%; in test [3] it was -4.85%; in test [4], 22.9%; in test [5], 26.4%; in test [6] it was 7.15%.

In the case of `C=CCN(CC=C)C(=O)Nc1cccc2c(NC(=O)N(CC=C)CC=C)cccc12`, the growth inhibition in test [1] was -24%; in test [2], -23.6%; in test [3] it was -17.5%; in test [4], 4.5%; in test [5], -21.8%; in test [6], -23.4%.

On to `NC(=O)C(C(N)=O)c1ccnc2ccccc12`, for which the growth inhibition in test [1] is 8.6%; in test [2] it was -2.65%; in test [3] it was -16%; in test [4], -16.8%; in test [5], -2.1%; in test [6] it was 10.9%.

As to `Cc1ccc2c(c1O)C(=O)c1ccccc1C2=O`, the growth inhibition in test [1] is 35%; in test [2], 13.1%; in test [3], -8.8%; in test [4] it was -16.9%; in test [5], 29.7%; in test [6], 46.5%.

In the case of `CC(C)NNC(N)=O`, the growth inhibition in test [1] is -0.2%; in test [2], 1.7%; in test [3], -0.8%; in test [4], -8.1%; in test [5], 12.4%; in test [6], -5.65%.

Take `Cc1ncnc(N)c1N`: the growth inhibition is 18.3% in test [1]; 14.2% in test [2]; 8.95% in test [3]; 26.1% in test [4]; 18.1% in test [5]; 2.8% in test [6].

With `CCCc1cc2c3c(c(=O)oc2cc1O)CCCC3`, the growth inhibition in test [1] is 94.8% (active); in test [2], 75.6% (active); in test [3], 92.5% (active); in test [4] it was 89% (active); in test [5], 92.7% (active); in test [6] it was 96.4% (active).

For `O=C(Nc1ccc(Cl)c(Cl)c1)C1C(=O)N(c2ccc(Cl)c(Cl)c2)C(=O)/C1=N\O` (stereo unspecified), the growth inhibition was 24.4% in test [1]; -4.3% in test [2]; 11.2% in test [3]; 16.9% in test [4]; -3.3% in test [5]; 22.8% in test [6].
